Assay [1] in a line: qHTS assay for small molecule agonists of retinoid X receptor alpha signaling (AID 588544).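 As to activation: 0% = DMSO basal wells and 100% = reference agonist.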 The settings on record: HEK293T RXRa-UAS-bla, beta-lactamase reporter, 18 h; 530 nm emission. In general terms: Quantitative high-throughput screening tests each substance at several concentrations.
Assay [2] deals with Retinoic acid receptor RXR-alpha (Homo sapiens) (UniProt P19793). Described as above. The settings on record: HEK293T RXRa-UAS-bla, beta-lactamase reporter, 18 h; series mostly up to 76.7 µM.
Assay [3] deals with Thyroid hormone receptor beta (Homo sapiens) (UniProt P10828). The experiment in a line: qHTS assay for small molecule agonists of thyroid hormone receptor beta signaling (AID 588545).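 Also: 0% = DMSO only and 100% = 10 nM T3.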 The settings on record: TR-UAS-bla GripTite HEK 293, beta-lactamase ratio, agonist mode, 18 h, percent of T3 response, DMSO as zero; series mostly up to 76.7 µM. In a few lines: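 TR-UAS-bla-GripTite HEK 293 cells in medium with 2% charcoal/dextran FBS, 0.1 mM NEAA and 1 mM sodium pyruvate were treated with titrated compounds for 18 hrs at 37 C. Beta-lactamase reporter was read with CCF4 dye (ex 405, em 460/530 nm); EC50 from Hill fits.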

Assay [4] is described as follows: qHTS assay for small molecule antagonists of retinoid X receptor alpha signaling (AID 588546; active = well fitted inhibition curve with a large enough effect in the signal ratio, with a control signal flat, not every such curve was filed as active; the % refers to the signal ratio;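 also: cells stimulated with 9-cis-retinoic acid as agonist; % is scaled to controls: 0 for no effect and ±100 for the full control effect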). The conditions noted are these: HEK293T RXRa-UAS-bla, beta-lactamase ratio, antagonist mode; measured here: W530 green channel, cytotoxicity proxy. An outline of the steps: (§1)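 Beta-lactamase reporter inhibition, read as CCF4 fluorescence ratio (ex 405, em 460/530 nm) after 2 h at RT. HEK293T UAS-bla cells, 2500/well, were stimulated with 9-cis-RA at 500 or 100 nM final alongside test compound for 18 h at 37 C.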

The target in assay [5] is Retinoic acid receptor RXR-alpha (Homo sapiens) (UniProt P19793). The assay is described as above. The settings on record: HEK293T RXRa-UAS-bla, beta-lactamase ratio, antagonist mode. In a few lines: as §1
The target in assay [6] is Thyroid hormone receptor beta (Homo sapiens) (UniProt P10828). The experiment in a line: qHTS assay for small molecule antagonists of thyroid hormone receptor beta signaling (AID 588547; active = well fitted inhibition curve with a large enough effect in the signal ratio, with a control signal flat, not every such curve was filed as active; the % refers to the signal ratio;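 also: cells stimulated with 0.4 nM T3 agonist during compound exposure; % is scaled to controls: 0 for no effect and ±100 for the full control effect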). The settings on record: TR-UAS-bla HEK293, beta-lactamase ratio, antagonist mode, 18 h. An outline of the steps: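 TR-UAS-bla GripTite HEK293 cells in 2% charcoal/dextran FBS medium were preincubated 4 h at 37 C, given compound (0.59 nM to 92 uM) plus 0.4 nM T3 (final) for 18 h, then CCF4 for 2 h at RT; Hill fit gave IC50.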

Assay [7] can be described thus: qHTS assay for small molecule agonists of the antioxidant response element (ARE) signaling pathway (AID 651741; active = well fitted activation curve with a large enough effect in the signal ratio; the % refers to the signal ratio; also: % of control where 0% means no effect). The conditions noted are these: HepG2 ARE-bla reporter, beta-lactamase FRET ratio, 16 h; series mostly up to 96 µM. In a few lines:
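Compounds in DMSO are pinned onto HepG2 ARE-bla cells (2,000/well) that were preincubated 5 h; plates stay 16 h at 37 C, then beta-lactamase activity is detected with LiveBLAzer B/G substrate by fluorescence.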

A short description of assay [8]: qHTS assay for small molecule disruptors of the mitochondrial membrane potential - 1 hr assay (AID 651754). Also: % is scaled to controls: 0 for no effect and ±100 for the full control effect; nearly all actives have a fitted effect of over 35% in size. The settings on record: series mostly up to 92.2 µM. An outline of the steps: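 HepG2, 2,000 cells/well, overnight attachment; cpd or DMSO 1 hr, 37C/5% CO2; Mito-MPS dye 30 min, 37C; fluorescence monomer (490/535) and aggregate (540/590).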
For assay [9], the target named is Tumor necrosis factor (Homo sapiens) (UniProt P01375). Put plainly: qHTS assay to identify small molecules that stimulate Tumor Necrosis Factor-alpha (TNF-alpha) secretion (AID 651757; active = well fitted curve in the direction sought with a large enough effect in the signal ratio; the % refers to the signal ratio; also: 0% is about no effect). The settings on record: Human cells, HTRF 665/615 ratio; series mostly up to 92.2 µM. In a few lines:
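Read-out is HTRF, a TR-FRET sandwich of cryptate- and XL665-labeled anti-TNF-alpha antibodies detecting cytokine secreted by THP-1 cells. Cells had been incubated with test compounds at 37 C for 17 hrs beforehand.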

Assay [10] in a line: qHTS assay to identify small molecules that stimulate interleukin-8 (IL-8) secretion (AID 651758; active = well fitted activation curve with a large enough effect in the signal ratio; the % refers to the signal ratio; also: 0% is about no effect). The settings on record: HTRF ratio (665/615); series mostly up to 92.2 µM. An outline of the steps:
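THP-1, 2000 cells/well; cpd 16 h, 37 C; add cryptate + XL665 anti-IL-8 Abs; RT 1-3 h; TR-FRET read.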

Assay [11] in a line: qHTS assay for environmental chemicals that activate the Aryl hydrocarbon Receptor (AhR) signaling pathway (AID 651777; active = well fitted curve in the direction sought with a large enough effect; an effect the other way counts as inactive or inconclusive; also: % of control where 0% means no effect; nearly all actives have a fitted effect of over 15% in size). The conditions noted are these: 1A2-DRE human hepatoma cells, luciferase, 24 h; activation: stronger effect = higher value. An outline of the steps:
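AhR activation is scored as a rise in luciferase from a stable DRE–CYP1A2 promoter construct in human hepatoma cells. Treatment lasts 24 hr at 37 C; detection uses One-Glo after 30 min at room temperature.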

In assay [12] the target is Peroxisome proliferator-activated receptor alpha (Homo sapiens) (UniProt Q07869). Put plainly: qHTS assay for small molecule agonists of the peroxisome proliferator-activated receptor alpha (PPARalpha) signaling pathway (AID 651778; active = well fitted curve in the direction sought with a large enough effect; an effect the other way counts as inactive or inconclusive; also: % of control where 0% means no effect). The conditions noted are these: PathHunter PPARalpha complementation, chemiluminescence, 6 h; stronger effect = higher value. An outline of the steps: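 Cells plated at 2,000/well and held overnight at 37 C, 5% CO2, then compound added by pin tool for 6 hr; after PathHunter detection reagent and 60 min at room temperature, chemiluminescence from enzyme complementation was read.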

Assay [13] deals with Nuclear receptor ROR-gamma (Homo sapiens) (UniProt P51449). The experiment in a line: qHTS assay for small molecule antagonists of the retinoid-related orphan receptor gamma (ROR-gamma) signaling pathway (AID 651802; active = well fitted curve in the direction sought with a large enough effect; an effect the other way counts as inactive or inconclusive;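 also: luciferase reporter luminescence driven by ROR response element; % is scaled to controls: 0 for no effect and ±100 for the full control effect; nearly all actives have a fitted effect of over 60% in size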). The conditions noted are these: ROR-gamma antagonist cell reporter assay; series mostly up to 92.2 µM. In a few lines: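 CHO, TET-inducible ROR + RORE-LUC reporter, 1536-well qHTS. Compound pinned, doxycycline added, 16hr 37C/5% CO2. ONE-Glo, 30 min RT, luminescence; signal drop scored as antagonism.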

A short description of assay [14]: qHTS assay for small molecule agonists of the antioxidant response element (ARE) signaling pathway measured by Nrf2-dependant transcriptional activity (AID 720636; active = well fitted curve in the direction sought with a large enough effect in the repeat runs; an effect the other way counts as inactive or inconclusive;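 also: HepG2 cells with an ARE-driven luciferase reporter; % of control where 0% means no effect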). The settings on record: ARE-luc HepG2, Nrf2 luciferase reporter, 16 h; series mostly up to 92.4 µM. An outline of the steps:
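First, ARE-luc HepG2 cells attached for 6 hr at 37 C in 1% dialyzed FBS medium. Next, compound or DMSO was added and incubated 16 hr. Finally, ONE-Glo reagent was added and luminescence measured after 30 min.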

The nature of assay [15]: qHTS assay for small molecule antagonists of the retinoid-related orphan receptor gamma (ROR-gamma) signaling pathway - cell viability counter screen (AID 720652; active = well fitted curve in the direction sought with a large enough effect in the repeat runs; an effect the other way counts as inactive or inconclusive;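 also: compound exposure lasted 16 hr before ATP read; % is scaled to controls: 0 for no effect and ±100 for the full control effect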). The settings on record: RORgamma reporter cell line viability counter screen; series mostly up to 92.2 µM. In a few lines: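 Luminescence from CellTiter-Glo after 30 min at room temperature reported cellular ATP as the cytotoxicity measure. Cells were the CHO reporter line with doxycycline-induced ROR-gamma expression, exposed to compound for 16 hr at 37 C.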

A short description of assay [16]: qHTS assay for small molecule agonists of the antioxidant response element (ARE) signaling pathway measured by Nrf2-dependant transcriptional activity - cell viability counter screen (AID 720653; active = well fitted curve in the direction sought with a large enough effect in the repeat runs; an effect the other way counts as inactive or inconclusive; also: % is scaled to controls: 0 for no effect and ±100 for the full control effect). The conditions noted are these: ARE-bla HepG2 viability, CellTiter-Glo ATP luminescence, 16 h; stronger effect = lower value. An outline of the steps: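 ARE-bla HepG2 cells (2,000/well) rested 5 hrs at 37C/5% CO2, then exposed to compounds in DMSO for 16 hrs. Viability was read in the same wells as intracellular ATP by luminescence, 30 min at room temperature after reagent addition.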

Assay [17] is described as follows: qHTS assay for small molecule activators of the nuclear factor-kappa B (NF-kB) signaling pathway (AID 651749; active = well fitted activation curve with a large enough effect in the signal ratio; the % refers to the signal ratio; also: % of control where 0% means no effect). The settings on record: NF-kB-bla ME-180 cells, beta-lactamase FRET ratio, 16 h; stronger effect = higher value. An outline of the steps: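 Screening used 2,000 ME-180 reporter cells per well exposed to pinned compound (23 nL) or DMSO; after 16 hr at 37C, beta-lactamase expression under NF-kB control was assessed through FRET.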

The nature of assay [18]: qHTS assay for small molecule disruptors of the mitochondrial membrane potential - 5 hr assay (AID 651755). Also: % is scaled to controls: 0 for no effect and ±100 for the full control effect; nearly all actives have a fitted effect of over 40% in size. The conditions noted are these: JC-1-type ratio dye; series mostly up to 92.2 µM. An outline of the steps: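 HepG2 cells, attached overnight at 37C, were exposed to compound or DMSO for 5 hr at 37C, 5% CO2. Mito-MPS dye was then added for 30 min, and fluorescence read at 490/535 nm (monomers) and 540/590 nm (aggregates).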

In assay [19] the target is Voltage-gated inwardly rectifying potassium channel KCNH2 (Homo sapiens) (UniProt Q12809). Put plainly: qHTS Assay for Small Molecule Inhibitors of the Human hERG Channel Activity (AID 588834; active = well fitted curve in the direction sought with a large enough effect; an effect the other way counts as inactive or inconclusive;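 also: top concentration of the series differs between compounds; % is scaled to controls: 0 for no effect and ±100 for the full control effect; lower thallium flux fluorescence means stronger hERG block; nearly all actives have a fitted effect of over 50% in size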). The settings on record: U2OS BacMam hERG, FluxOR thallium flux fluorescence; series mostly up to 92.2 µM. An outline of the steps: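 Concentration-response qHTS measuring drop in thallium-sensitive dye signal. U2OS cells carrying BacMam hERG; compound exposure ~10 min, then stimulation buffer and 2 min read at 1 sec intervals.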

Assay [20] is described as follows: qHTS assay for small molecule activators of the p53 signaling pathway (AID 651743; active = well fitted activation curve with a large enough effect in the signal ratio, not every such curve was filed as active; the % refers to the signal ratio; also: % of control where 0% means no effect). The conditions noted are these: HCT-116 p53RE-bla, beta-lactamase FRET ratio, 16 h; stronger effect = higher value. In a few lines: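 Cell-based beta-lactamase reporter (p53 response elements, HCT-116 background). After a 5-hour preincubation, cells received compound for 16 hours at 37 C; substrate development ran 2 hours at room temperature.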

Where “and” joins values, the source holds several entries; their conditions need not be identical. Identical values can stand only once. Inconclusive results are not listed. Calls of active or inactive are those of the source. Unless noted, calls follow the shape of the full dose curve.

Retinoic acid receptor RXR-alpha (Homo sapiens), sequence (P19793 whole entry, looked up): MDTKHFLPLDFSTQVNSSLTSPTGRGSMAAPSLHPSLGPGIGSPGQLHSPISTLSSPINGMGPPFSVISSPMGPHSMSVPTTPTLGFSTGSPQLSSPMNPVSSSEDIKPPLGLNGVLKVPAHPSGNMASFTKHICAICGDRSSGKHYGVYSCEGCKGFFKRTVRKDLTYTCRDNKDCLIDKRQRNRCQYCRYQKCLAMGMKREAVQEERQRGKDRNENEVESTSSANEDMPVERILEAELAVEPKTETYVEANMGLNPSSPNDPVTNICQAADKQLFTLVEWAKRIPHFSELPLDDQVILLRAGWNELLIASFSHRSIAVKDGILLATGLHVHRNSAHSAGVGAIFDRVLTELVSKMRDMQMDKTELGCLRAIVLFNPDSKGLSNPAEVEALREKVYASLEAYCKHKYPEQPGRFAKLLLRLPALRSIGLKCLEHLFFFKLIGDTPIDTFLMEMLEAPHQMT
Thyroid hormone receptor beta (Homo sapiens), sequence (P10828 whole entry, looked up): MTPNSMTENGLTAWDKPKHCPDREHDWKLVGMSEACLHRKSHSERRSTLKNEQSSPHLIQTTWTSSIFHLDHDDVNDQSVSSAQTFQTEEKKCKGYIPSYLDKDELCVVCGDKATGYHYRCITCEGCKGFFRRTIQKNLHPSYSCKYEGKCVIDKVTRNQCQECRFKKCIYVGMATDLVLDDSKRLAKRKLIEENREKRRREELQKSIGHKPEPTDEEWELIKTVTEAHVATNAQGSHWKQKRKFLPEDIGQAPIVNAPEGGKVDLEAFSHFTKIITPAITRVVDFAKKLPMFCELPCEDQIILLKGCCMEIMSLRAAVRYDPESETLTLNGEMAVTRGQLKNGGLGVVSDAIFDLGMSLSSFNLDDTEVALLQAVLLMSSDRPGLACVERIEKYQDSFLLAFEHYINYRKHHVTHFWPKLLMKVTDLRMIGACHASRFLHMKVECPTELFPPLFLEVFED
Nuclear receptor ROR-gamma (Homo sapiens), sequence (P51449 whole entry, looked up): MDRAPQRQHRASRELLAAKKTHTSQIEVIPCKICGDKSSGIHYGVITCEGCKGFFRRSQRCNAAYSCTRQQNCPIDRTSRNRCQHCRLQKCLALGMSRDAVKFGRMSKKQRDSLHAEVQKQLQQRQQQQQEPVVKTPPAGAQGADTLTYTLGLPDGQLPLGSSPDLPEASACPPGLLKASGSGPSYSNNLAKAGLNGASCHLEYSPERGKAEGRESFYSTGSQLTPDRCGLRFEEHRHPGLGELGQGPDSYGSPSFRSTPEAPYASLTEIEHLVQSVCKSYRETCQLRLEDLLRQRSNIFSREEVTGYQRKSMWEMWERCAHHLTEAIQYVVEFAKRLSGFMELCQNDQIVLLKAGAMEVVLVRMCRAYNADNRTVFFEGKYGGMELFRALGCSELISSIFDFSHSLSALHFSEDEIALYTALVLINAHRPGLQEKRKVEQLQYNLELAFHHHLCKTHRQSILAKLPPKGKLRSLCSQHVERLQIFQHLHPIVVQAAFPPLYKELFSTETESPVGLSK
Tumor necrosis factor (Homo sapiens), sequence (P01375 whole entry, looked up): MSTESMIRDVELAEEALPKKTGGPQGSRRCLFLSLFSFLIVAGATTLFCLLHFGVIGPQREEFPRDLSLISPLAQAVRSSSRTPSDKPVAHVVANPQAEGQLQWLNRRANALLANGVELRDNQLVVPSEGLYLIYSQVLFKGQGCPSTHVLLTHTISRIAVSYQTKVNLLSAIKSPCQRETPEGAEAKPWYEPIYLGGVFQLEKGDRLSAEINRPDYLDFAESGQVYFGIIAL
Peroxisome proliferator-activated receptor alpha (Homo sapiens), sequence (Q07869 whole entry, looked up): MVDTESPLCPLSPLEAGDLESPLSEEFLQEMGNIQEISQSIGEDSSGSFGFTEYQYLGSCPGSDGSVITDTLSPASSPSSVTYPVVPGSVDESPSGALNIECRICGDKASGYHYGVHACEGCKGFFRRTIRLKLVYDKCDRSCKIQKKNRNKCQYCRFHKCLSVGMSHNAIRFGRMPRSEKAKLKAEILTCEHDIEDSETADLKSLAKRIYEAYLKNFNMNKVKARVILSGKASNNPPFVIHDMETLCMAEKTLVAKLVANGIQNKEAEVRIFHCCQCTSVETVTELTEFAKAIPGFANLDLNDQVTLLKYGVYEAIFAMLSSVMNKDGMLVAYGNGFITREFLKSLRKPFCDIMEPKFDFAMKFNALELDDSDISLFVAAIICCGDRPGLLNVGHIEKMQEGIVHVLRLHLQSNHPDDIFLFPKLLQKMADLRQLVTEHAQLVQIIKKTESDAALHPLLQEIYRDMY
Voltage-gated inwardly rectifying potassium channel KCNH2 (Homo sapiens), sequence (Q12809 whole entry, looked up): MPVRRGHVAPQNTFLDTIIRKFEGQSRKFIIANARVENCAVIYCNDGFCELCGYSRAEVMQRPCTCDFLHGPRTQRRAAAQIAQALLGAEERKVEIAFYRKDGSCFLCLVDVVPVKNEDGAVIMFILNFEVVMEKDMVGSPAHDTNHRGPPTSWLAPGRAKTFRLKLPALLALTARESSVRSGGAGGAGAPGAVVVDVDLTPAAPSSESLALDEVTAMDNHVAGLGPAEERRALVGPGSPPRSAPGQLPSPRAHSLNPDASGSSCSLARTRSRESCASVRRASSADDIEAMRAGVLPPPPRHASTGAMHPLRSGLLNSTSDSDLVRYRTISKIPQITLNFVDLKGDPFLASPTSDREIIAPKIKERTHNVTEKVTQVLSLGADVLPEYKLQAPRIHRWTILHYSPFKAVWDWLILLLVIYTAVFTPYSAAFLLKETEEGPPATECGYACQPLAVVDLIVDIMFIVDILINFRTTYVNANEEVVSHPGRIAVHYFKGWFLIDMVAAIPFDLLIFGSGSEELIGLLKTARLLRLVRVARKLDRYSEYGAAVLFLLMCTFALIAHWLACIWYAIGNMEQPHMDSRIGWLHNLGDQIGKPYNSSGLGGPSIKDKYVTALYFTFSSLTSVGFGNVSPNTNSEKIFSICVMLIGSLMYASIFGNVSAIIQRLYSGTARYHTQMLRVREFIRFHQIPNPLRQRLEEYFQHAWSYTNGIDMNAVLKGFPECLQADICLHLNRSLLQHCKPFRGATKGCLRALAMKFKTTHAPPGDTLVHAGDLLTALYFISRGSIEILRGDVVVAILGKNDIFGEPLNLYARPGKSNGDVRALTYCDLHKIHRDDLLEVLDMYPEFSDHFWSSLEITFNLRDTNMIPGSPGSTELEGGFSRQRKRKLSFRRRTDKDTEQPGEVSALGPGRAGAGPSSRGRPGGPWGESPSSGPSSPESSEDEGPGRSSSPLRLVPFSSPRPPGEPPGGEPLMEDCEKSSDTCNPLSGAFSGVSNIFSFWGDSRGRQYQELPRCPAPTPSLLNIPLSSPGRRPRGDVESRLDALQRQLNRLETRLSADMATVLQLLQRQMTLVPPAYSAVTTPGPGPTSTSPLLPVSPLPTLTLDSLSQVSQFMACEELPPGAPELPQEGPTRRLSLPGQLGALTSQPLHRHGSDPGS

Turning to `Cc1ccc(C(C)(C)C)cc1`, the max response in assay [1] was -4.76%; in assay [4] it was -11.6%; in assay [5], 4.12% (inactive); in assay [12], 3.18% (inactive); in assay [16], -0.19% (inactive). Further, the molecule was classed as inactive in assay [2], in assay [3] and in assay [14]. Moreover, the activity change % (negative = inhibition) in assay [6] is 14% (inactive). In addition, the Potency entry in assay [7], in assay [8], in [9], in assay [10], in [13] and in [15] was “inactive” each time. The activation in assay [11] was -0.334% (inactive).
With `Cc1ccc(Cl)cc1N`, the max response in assay [1] was 3.01%; in assay [4], -7.87%; in assay [5], 0.248% (inactive); in assay [12] it was -6.36% (inactive); in assay [16] it was 6.01% (inactive). The molecule was called inactive in assay [2], in assay [3] and in assay [14]. Also, the activity change % (negative = inhibition) in [6] was -4.43% (inactive). Besides, the activation in assay [17] was 0.369% (inactive). Further, the Potency result in [18], in [9], in assay [13] and in assay [15] was “inactive” in each case.
Regarding `Cc1ccccc1C#N`, the max response in assay [1] is -8.62%; in assay [4], -10.7%; in assay [5], 15.6% (inactive); in assay [12], -1.24% (inactive); in assay [16] it was -8.58% (inactive). Besides, the outcome in assay [2], in assay [3] and in assay [14] was inactive. For the same molecule, the Potency entry in assay [19], in [7], in [8], in assay [18], in assay [9] and in [10] was “inactive” each time. Besides, in assay [13], the Potency entry was “inactive”. Further, the activation in assay [20] was -0.804% (inactive); in assay [11], 3.69% (inactive).
For the molecule `CCCCC(CC)COC(=O)CCCCC(=O)OCC(CC)CCCC` (centres undefined), the max response in assay [1] is -13% and -12.5%; in [4], -3.16% and -14.9%; in assay [5] it was 12% (inactive) and 4.32% (inactive); in [12], -4.18% (inactive) and -1.05% (inactive); in assay [16], 11.7% (inactive) and -4.79% (inactive). Moreover, the molecule was classed as inactive in [2], in assay [3] and in [14]. Moreover, the Potency entry in [19], in assay [7], in assay [8], in [18], in assay [9] and in [15] was “inactive” in each case. The activation in [20] was -0.514% (inactive) and -0.3% (inactive); in [17], 0.278% (inactive) and -0.188% (inactive); in [11] it was -0.729% (inactive) and -3.02% (inactive).

The record behind these values is PubChem BioAssay (NCATS).
